# Laboratory results from PubChem BioAssay (NCI).
# About 79,000 compounds went through this panel and 15% of them were active in at least one assay; those are over-represented in the sample as a whole. A number with no mark means an inactive call. Activity calls are given as the source filed them. No stated cut-off is given here; in the data, active means growth inhibition above about 70%; inactive means the rest.
# Tests used:
# [1] = NCI Yeast Anticancer Drug Screen. Data for the rad50 strain (AID 155);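 further: 0% = growth of vehicle-only cultures of the same strain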; details: S. cerevisiae rad50 strain growth inhibition, stronger effect = higher value
# Summary of the method: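 A DNA repair-deficient yeast mutant serves as the test organism; compound-induced growth inhibition is calculated against vehicle-treated cells.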
# [2] = NCI Yeast Anticancer Drug Screen. Data for the mec2-1 strain (AID 157); details: S. cerevisiae mec2-1 strain, stronger effect = higher value
# Summary of the method: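 Test agents were screened against the mec2-1 yeast strain, with defined DNA repair or cell cycle alteration. Growth was scored as inhibition against vehicle-only controls.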
# [3] = NCI Yeast Anticancer Drug Screen. Data for the sgs1 mgt1 strain (AID 161);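 further: 0% = growth of cultures given vehicle only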; details: S. cerevisiae sgs1 mgt1 strain, stronger effect = higher value
# Summary of the method: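 Read-out: growth inhibition vs vehicle controls. Cells: mutant yeast strain deficient in DNA damage repair.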
# [4] = NCI Yeast Anticancer Drug Screen. Data for the cln2 rad14 strain (AID 165);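 further: 0% = growth equal to vehicle treated cultures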; details: S. cerevisiae cln2 rad14 strain, stronger effect = higher value
# Summary of the method: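 Growth of compound-exposed yeast (cln2 rad14 genotype) measured and expressed as inhibition relative to vehicle.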
# [5] = NCI Yeast Anticancer Drug Screen. Data for the bub3 strain (AID 167); details: S. cerevisiae bub3 mutant strain, stronger effect = higher value
# Summary of the method: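 Inhibition values come from growth of compound-treated mutant yeast normalised to vehicle-treated controls.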
# [6] = NCI Yeast Anticancer Drug Screen. Data for the mlh1 rad18 strain (AID 175); details: S. cerevisiae mlh1 rad18 strain growth inhibition, stronger effect = higher value
# Summary of the method: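 In this whole-cell yeast screen, a strain with altered DNA damage repair is challenged with compound, and its growth is measured against matched vehicle-treated controls.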
# [7] = at 5.0 µM (retest, dose inferred, filed as 0.5)
# [8] = at 50.0 µM (retest, dose inferred, filed as 5.0)
SMILES,"growth inhibition [1, 7]","growth inhibition [1, 8]",growth inhibition ([1]; at 50.0 µM),"growth inhibition [2, 7]","growth inhibition [2, 8]",growth inhibition ([2]; at 50.0 µM),"growth inhibition [3, 7]","growth inhibition [3, 8]",growth inhibition ([3]; at 50.0 µM),"growth inhibition [4, 7]","growth inhibition [4, 8]",growth inhibition ([4]; at 50.0 µM),"growth inhibition [5, 7]","growth inhibition [5, 8]",growth inhibition ([5]; at 50.0 µM),"growth inhibition [6, 7]","growth inhibition [6, 8]",growth inhibition ([6]; at 50.0 µM)
O=[N+]([O-])c1ccc(Oc2c(Cl)cccc2Cl)cc1,-7%,9%,-12.9%,-13%,-5%,-11.7%,-6%,-33%,5.4%,-9%,-1%,-44.1%,14%,19%,75.5% (active),-12%,13%,14.8%
CCC(=O)N1c2ccccc2CC1c1c[nH]c2ccccc12 (configuration not stated),-4%,98% (active),95.2% (active),-10%,98% (active),30.8%,-3%,98% (active),77.4% (active),-56%,99% (active),74.5% (active),-10%,78% (active),8.15%,1%,98% (active),93.3% (active)
CN=C(N)N/N=C(\C)c1ccc2c(c1)Cc1cc(/C(C)=N/NC(N)=NC)ccc1-2,63%,94% (active),87% (active),53%,96% (active),75.9% (active),45%,98% (active),83.2% (active),50%,95% (active),85.3% (active),54%,96% (active),86.1% (active),59%,96% (active),86.4% (active)
CCOC(=O)CCc1ccc(OC)c(OC)c1,1%,-2%,-9.55%,16%,-4%,23%,0%,-2%,22.9%,3%,-8%,38.7%,-2%,19%,17.4%,2%,-1%,-5.15%
CCC1OC(OC)C=CC1=O (configuration not stated),-1%,-8%,90% (active),-10%,-25%,94% (active),-14%,-19%,90.2% (active),18%,15%,90.5% (active),-6%,-15%,90.3% (active),-16%,-30%,91.8% (active)
Cc1c[n+](=O)c2ccccc2n1[O-],-21%,10%,2.6%,-14%,-16%,-16.6%,-9%,-7%,-20.4%,8%,1%,70.8% (active),13%,-11%,-10.6%,-11%,-6%,-0.1%
C/C(=N/Nc1ccccc1)C(=O)O,18%,97% (active),97.8% (active),6%,88% (active),97.8% (active),11%,50%,97.7% (active),8%,96% (active),98% (active),6%,96% (active),97.4% (active),28%,98% (active),97.2% (active)
CC1OC(OC2C(OC3CCC4(C)C(CCC5(C)C4CC=C4C6CC(C)(C)CCC6(CO)C(O)CC45C)C3(C)C)OC(C(=O)O)C(OC3OC(COC4OC(CO)C(O)C(O)C4O)C(O)C(O)C3O)C2O)C(O)C(O)C1O (configuration not stated),-21%,99% (active),92.7% (active),-22%,100% (active),94.2% (active),-14%,98% (active),94.4% (active),15%,99% (active),92.5% (active),-9%,99% (active),93.4% (active),9%,99% (active),93.5% (active)
c1coc(C2=Nc3cccc4cccc(c34)N2)c1,6%,84% (active),50.5%,5%,62%,10.3%,36%,81% (active),76.7% (active),4%,65%,32.5%,5%,94% (active),36.4%,-13%,96% (active),54.6%
O=C1C=CC(=Nc2cc3c(cc2Br)-c2ccccc2C3Br)O1 (configuration not stated),23%,99% (active),28.9%,20%,99% (active),79.8% (active),15%,100% (active),21.4%,6%,99% (active),-12.8%,7%,99% (active),-3.95%,26%,99% (active),28.9%
Cc1ccsc1/C=N/Nc1ccc2ccccc2n1,30%,72% (active),78% (active),20%,74% (active),59.5%,44%,97% (active),86.8% (active),47%,91% (active),50.6%,42%,95% (active),79% (active),25%,84% (active),23.4%
CC1=C(C(=O)Nc2ccccc2)C(c2cccc([N+](=O)[O-])c2)C(C(=O)Nc2ccccc2)=C(C)N1,4%,30%,-7.95%,1%,63%,26.1%,4%,30%,19.1%,-2%,24%,4.75%,6%,75% (active),35.4%,-7%,24%,18.9%
NC(=O)c1nnn(Cc2cc(Cl)c(C(=O)c3ccc(Cl)cc3)c(Cl)c2)c1N,2%,98% (active),57.2%,3%,99% (active),98.9% (active),2%,99% (active),50.3%,1%,98% (active),98.6% (active),5%,99% (active),98.8% (active),13%,94% (active),98.8% (active)
Cc1c2c(c(O)c3c(O)cccc13)C(=O)C1(O)C(=O)C(C(N)=O)C(O)C(N(C)C)C1C2 (configuration not stated),27%,99% (active),65.7%,82% (active),100% (active),99.2% (active),-90%,100% (active),58%,66%,99% (active),98.7% (active),61%,99% (active),98.6% (active),70% (active),99% (active),99.1% (active)
CCCc1cc(=O)oc2c3c(c4c(c12)OC(C)(C)C=C4)O[C@@H](C)[C@H](C)[C@H]3O,-1%,91% (active),96.7% (active),0%,94% (active),94.8% (active),11%,95% (active),51.8%,2%,93% (active),92.4% (active),-2%,94% (active),96.5% (active),1%,93% (active),95.1% (active)
CCN(CC)Cc1cc(N=Nc2c(O)ccc3c(N=Nc4ccc(O)c(CN(CC)CC)c4)c(O)ccc23)ccc1O,62%,86% (active),96.4% (active),-2%,53%,85.4% (active),1%,76% (active),94.3% (active),-7%,56%,56.6%,-1%,61%,65.8%,-1%,72% (active),93.7% (active)
O=[N+]([O-])c1cccc2nc3ccccc3c(NCCO)c12,78% (active),94% (active),86.8% (active),84% (active),98% (active),92% (active),82% (active),95% (active),91.5% (active),89% (active),96% (active),92% (active),28%,94% (active),87.2% (active),89% (active),96% (active),86.6% (active)
Cc1c2ccccc2c(C)c2c1ccc1ccccc12,73% (active),91% (active),96.8% (active),93% (active),91% (active),97.5% (active),93% (active),94% (active),97.7% (active),60%,91% (active),83.4% (active),81% (active),93% (active),94.3% (active),93% (active),91% (active),98.1% (active)
CCN(CC)c1ccc(SC#N)cc1,1%,93% (active),91.2% (active),-39%,94% (active),95.1% (active),0%,95% (active),58%,-3%,88% (active),90.2% (active),10%,96% (active),97.5% (active),-3%,95% (active),93.6% (active)
